Assay results as given in PubChem BioAssay AID1259416 (Broad Institute, 2018).
Several values for one entry are separate records, joined by “and”; a condition that tells them apart may be missing. Identical values can stand only once. The campaign covered roughly 69,000 compounds. About 2,600 (3.8%) were called active. No stated cut-off is given here; in the data, active means activity change below about -70% (passing the limit was not always enough); inconclusive means no clear call, values can overlap the other calls. This excerpt belongs to a sample that is enriched for actives.

Assay: T. gondii growth inhibition with IFN-gamma, primary screen, cell-based (AID 1259416);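 further: host cells are HeLa cells infected with Toxoplasma gondii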
Settings: Toxoplasma gondii growth in IFN-gamma-treated host cells; stronger effect = lower value; concentration not given here

Compound	activity change, negative = inhibition
COCC#Cc1ccc([C@@H]2[C@@H](CO)N3CCCCN(C(=O)NC4CCCC4)C[C@H]23)cc1	-18.5% (inactive)
CCCn1cc(S(=O)(=O)NCC2CCC(c3ccc(C(N)=O)c(C)n3)CC2)c(C)n1 (configuration not stated)	19.4% (inactive)
CC(C)C(=O)NS(=O)(=O)c1ccc(NC(=O)c2ccccc2)cc1	5.8% (inactive)
CC(=O)N1CCCCN2[C@H](CO)[C@H](c3ccc(-c4ccccc4)cc3)[C@@H]2C1	12.2% (inactive)
CC[C@]1(O)C[C@@H]2CN(CCc3c([nH]c4ccccc34)[C@@](C(=O)OC)(c3cc4c(cc3OC)N(C)[C@H]3[C@@](O)(C(=O)OC)[C@H](OC(C)=O)[C@]5(CC)C=CCN6CC[C@]43[C@@H]65)C2)C1	-97.6% (active)
Cc1ccc(Cl)cc1NC(=O)c1nnn(Cc2nc(-c3cccc(Cl)c3)oc2C)c1C	55.8% (inactive)
O=C(Cn1c(C(=O)c2ccccc2)nc2ccccc21)c1ccc(Br)cc1	-103% (active)
CCC(NC(=O)CCn1c(C)cc2ccccc21)c1cccnc1 (configuration not stated)	0.306% (inactive)
CN(n1cnc2ccccc2c1=O)S(=O)(=O)c1cc(Cl)sc1Cl	-76.6% (active)
COCCN(Cc1cccs1)C(=O)c1ccncc1Cl	3.28% (inactive)
CN1C(=O)CCc2cc(C(=O)NC3CCCC3)ccc21	9.57% (inactive)
COc1ccc(OCC(=O)N2CCC3(CC2)Nc2ccc(Cl)cc2-n2cccc23)cc1	25.9% (inactive)
O=C(COc1ccccc1Cl)Nc1ccc(Oc2ccc(F)cc2)c(C(F)(F)F)c1	-7.01% (inactive)
Clc1cccc(-c2nnc(-c3nc(NC4CCCC4)c4ccccc4n3)o2)c1	-77.4% (active)
COCCNC(=O)C[C@@H]1CC[C@H]2[C@H](COc3ccc(NS(=O)(=O)c4ccc(Cl)cc4)cc3C(=O)N2C)O1	-37.6% (inactive)
CC1=NOC(C)(CNC(=O)c2csc(-c3cccs3)n2)C1 (configuration not stated)	-3.52% (inactive)
CN(C)C(=O)NC[C@H]1CCC[C@]2(CCN(Cc3nccs3)C2)O1	-40.2% (inactive)
CN(Cc1noc(C2CCC2)n1)Cc1ncccc1C(=O)O	-0.548% (inactive)
COc1ccc(Br)cc1-c1nc(Cn2nnc(C(=O)Nc3cc(F)ccc3C)c2C)c(C)o1	423% (inactive)
Cc1cc(-c2ccccc2CN2CCOCC2)ccc1NC(=O)c1cccnc1	-6.76% (inactive)
Cn1cc(C(CNC(=O)Nc2cccc(F)c2)c2cccnc2)c2ccccc21 (configuration not stated)	27% (inactive)
CCOCCn1nc(C)cc1C(=O)N1CCCC2(CNC(=O)O2)C1 (configuration not stated)	-0.947% (inactive)

Compound	activity change, negative = inhibition
Clc1ccc(Cn2ncc3c(NCc4cccnc4)ncnc32)cc1	-81.5% (active)
Cc1cccc(C)c1-c1c(-c2ccccc2)ncn1CCCCN	-13.6% (inactive)
COc1ccc(NC(=O)c2cc3c(s2)CCN3C(=O)C2CC2)cc1	23.2% (inactive)
COc1cc(NC(=O)Nc2cccc(CNC(=O)O[C@H]3CCOC3)c2)ccc1-c1cnco1	-72.9% (active)
CC(C)CN1C(=O)N(C2Cc3ccccc3C2)C(=O)C12CCN(Cc1nc3ccccc3n1C)CC2	-8.38% (inactive)
COCc1ncc(CN2CCC(Cc3cccc(C(=O)O)c3)C2)cn1 (configuration not stated)	3.4% (inactive)
CNC(=O)c1sc2ccccc2c1C1CCC(CNS(=O)(=O)c2cnn(C)c2)CC1 (configuration not stated)	-10.6% (inactive)
CN(C)C(=O)N1CCc2ncnc(C3CCOC3)c2CC1 (configuration not stated)	1.98% (inactive)
Cc1cc(C)c2c(n1)sc1c(=O)n(C)cnc12	-4.83% (inactive)
Cc1cc(N2CCN(c3nc(C)cc(C)n3)CC2)ncn1	3.08% (inactive)
Cc1cccc(Nc2nc(C(=O)Nc3cccc4c3CCCC4)nc3ccccc23)c1	-67.4% (inactive)
CC(Cc1ccco1)NC(=O)c1nc(Nc2ccccc2)c2ccccc2n1 (configuration not stated)	-47% (inactive)
CCOC(=O)c1cccnc1-c1ccc(OC)nc1	14.5% (inactive)
CCOc1ccc(-c2nc3c(s2)CN(S(=O)(=O)c2cccc(C)c2)CC3)cc1	4.52% (inactive)
Cc1cc(C(=O)N2CCC3(CC2)CNC(=O)O3)c2ccc(F)cc2n1	0.544% (inactive)
Nc1cc(N2C[C@H]3CC=CC[C@H]3C2)nc(N2CCOCC2)n1	14.9% (inactive)
Cc1oc(C(C)(C)C)cc1C(=O)Nc1ccc(SCc2cccc(Cl)c2F)cc1	-75.3% (active)
CN1C(=O)c2cc(NS(=O)(=O)c3ccccc3F)ccc2OC[C@@H]2O[C@@H](CC(=O)NC3Cc4ccccc4C3)CC[C@@H]21	-28.5% (inactive)
O=C(Cn1ncc2c(N3CCN(c4ccccc4)CC3)ncnc21)Nc1ccc(Cl)cc1	-12.8% (inactive)
CCC(c1ccccn1)N(C)C1CCNCC1 (configuration not stated)	16.8% (inactive)
COc1ccc2c3c(n(C)c2c1)[C@H](CO)N(C(=O)Nc1cccc(F)c1)CC31CN(Cc2nccs2)C1	-24.3% (inactive)
CC(C)n1cnc(-c2cc(C(=O)N3CCC(N(C)C)CC3)c3ccccn23)c1	-48.2% (inactive)

Compound	activity change, negative = inhibition
O=C(C1CCCCC1)N1CCC2(CC1)Nc1ccc(Cl)cc1-n1cccc12	-85.4% (active)
CCOc1ccccc1NC(=O)OC1CCCN1C(=O)NCc1ccccc1 (configuration not stated)	-2.55% (inactive)
C=CCN(Cc1ccccc1Cl)C(=O)c1ccc(CN(C)C)o1	-46.3% (inactive)
O=C(COc1ccc(C(=O)c2ccccc2)cc1)NC1CCN(Cc2ccccc2)CC1	25.7% (inactive)
COCCn1nnnc1CN(Cc1ccccc1)Cc1cc2ccc(C)c(C)c2[nH]c1=O	-81.4% (active)
CN(Cc1cccnc1)C1COC2(CCN(Cc3cccs3)CC2)C1 (configuration not stated)	1.79% (inactive)
C[C@@H]1CN([C@H](C)CO)C(=O)c2cc(NC(=O)Cc3ccccc3)ccc2O[C@@H](C)CCCCO[C@@H]1CN(C)Cc1ccncc1	31.6% (inactive)
O=C(Nc1ccccc1Oc1ccc(F)cc1)C1CC(=O)N(Cc2cccnc2)C1 (configuration not stated)	18.8% (inactive)
Cc1ccsc1C(=O)N1CCC2(C1)CN(c1cccc(F)c1)C(=O)CN2C (configuration not stated)	-102% (active)
O=C(Cn1c(=O)cc(C(=O)N2CCCCC2)c2ccccc21)NC1CCCC1	11.6% (inactive)
CC1(C)[C@@H](O[C@H]2O[C@H](C(=O)O)[C@@H](O)[C@H](O)[C@@H]2O[C@@H]2O[C@H](C(=O)O)[C@@H](O)[C@H](O)[C@H]2O)CC[C@@]2(C)[C@H]3C(=O)C=C4[C@@H]5C[C@@](C)(C(=O)O)CC[C@]5(C)CC[C@@]4(C)[C@]3(C)CC[C@@H]12	15.6% (inactive)
Oc1c(Cl)cc(Cl)c(Cl)c1Cc1c(O)c(Cl)cc(Cl)c1Cl	-85.3% (active) and -87.1% (active) and -96% (active)
COCc1nnn2c1CN(Cc1ccc(C)s1)CCC2	-49.3% (inactive)
COc1ccc(OC)c(CNC(=O)Cn2ncc3c(N4CCCC4)ncnc32)c1	7.89% (inactive)
O=C(O)CSc1nnc(-c2ccn[nH]2)n1-c1ccccc1Cl	55.4% (inactive)
Cc1cc(N2CCC(C(=O)Nc3nnc(-c4cccnc4)s3)CC2)n2ncnc2n1	-5.63% (inactive)
CO[C@@H]1CN(C)C(=O)c2ccc(NS(C)(=O)=O)cc2OC[C@@H](C)N(CC2CC2)C[C@@H]1C	-56.4% (inactive)
C/C=C/c1ccccc1[C@@H]1[C@@H](CO)N(C(=O)CN2CCOCC2)[C@H]1C#N	18.7% (inactive)
CN(Cc1ccn[nH]1)C(=O)c1coc(COc2cccc(F)c2F)n1	6.91% (inactive)
CCCCN(Cc1ccccc1)C(=O)c1cc2cccnc2n(Cc2ccc(Cl)cc2)c1=O	28.6% (inactive)
COc1ccc(NS(=O)(=O)c2cc3c4c(c2)CCC(=O)N4CCC3)cc1OC	2.51% (inactive)
COC(=O)Nc1nc2ccc(C(=O)C3CC3)cc2[nH]1	-69.3% (inactive)

Compound	activity change, negative = inhibition
CCn1c(=O)c(-c2nc(-c3ccc(F)c(Cl)c3)no2)c(O)c2ccccc21	-48.5% (inactive)
CCOC(=O)N1CCC(NCc2ccccc2-n2ccnc2C)CC1	4.98% (inactive)
COc1ccc(-c2nc3c(s2)CN(S(=O)(=O)c2ccc(C)cc2C)CC3)cc1OC	-101% (active)
COc1c(C)cnc(CN(C)C(=O)c2cnn3cc(C)cnc23)c1C	-3.21% (inactive)
CN(CCCC1CCCO1)Cc1ncc[nH]1 (configuration not stated)	-1.64% (inactive)
CC[C@]1(O)CC2CN(CCc3c([nH]c4ccccc34)[C@@](C(=O)OC)(c3cc4c(cc3OC)N(C=O)[C@H]3[C@@](O)(C(=O)OC)[C@H](OC(C)=O)[C@]5(CC)C=CCN6CC[C@]43[C@@H]65)C2)C1 (some centres not stated)	-82.9% (active) and -87.1% (active)
CN1C(=O)c2cc(NC(=O)C3CCOCC3)ccc2OC[C@@H]2O[C@H](CC(=O)NCc3ccccc3F)CC[C@H]21	11.5% (inactive)
C[C@H](CO)N1C[C@H](C)[C@@H](CN(C)Cc2ccc(C(F)(F)F)cc2)Oc2c(NC(=O)NC3CCCCC3)cccc2C1=O	-53.4% (inactive)
CC(C)Cn1ncc2c1NC(=O)CC2c1csc(-c2ccccc2)n1 (configuration not stated)	-98.9% (active)
CCOc1cccc(CC(=O)N2CCc3c([nH]c4ccccc34)C2c2ccc(OC)cc2)c1OCC (configuration not stated)	213% (inactive)
CCOC(=O)c1nc(NCCc2c[nH]c3ccc(Cl)cc23)c2c(C)noc2n1	46.7% (inactive)
C=CCN(Cc1ccc(C)s1)C(=O)c1ccc(-c2nnn(C)n2)cc1	-2.73% (inactive)
Cc1ccc(NC(=O)CC(=O)N2CCCC(c3nc(CC(C)C)no3)C2)cc1 (configuration not stated)	25% (inactive)
CCS(=O)(=O)N1CCC2(CC1)Nc1ccc(C)c(C)c1-n1cccc12	28% (inactive)
Cc1nn(-c2ccccc2)c(C)c1-c1ccnc(NCc2cnc3ccccn23)n1	-82.8% (active)
Clc1ccc(-c2noc3c2CN(CCn2cc(Cl)cn2)CC3)cc1	-72.1% (active)
Cc1noc(C)c1CN1CC2C[C@H](C(=O)NCCN(C)C)N(C)C2C1 (some centres not stated)	-7.4% (inactive)
CN(C)C(=O)[C@@]12CCCN(Cc3cccs3)C[C@@H]1CN(Cc1cnn(C)c1)C2	-0.124% (inactive)
Cc1c(Br)c(C(F)(F)F)nn1CC(=O)N1CCCCC1	2.94% (inactive)
COc1cccc(-c2nc(C)c(-c3ccc(SCc4cccc5ccccc45)nn3)s2)c1	-1.38% (inactive)
CNc1ccc(Cl)cc1C(=O)NCCN(C)S(C)(=O)=O	-31% (inactive)
